Test results from PubChem BioAssay (EPA / NIEHS).
Results filed as inconclusive are left out. The source made the active and inactive calls. How the source made its calls: active means hit-call score of the fitted dose curve at least 0.9, where 1 is the maximum; inconclusive means response in the unintended direction; inactive means score below 0.9.

experiment: Tanguay_ZF_120hpf_AXIS_legacy: (Legacy) Oregon State University Tanguay Lab 120 Hour Post-fertilization zebrafish Assay for Body Axis Malformation (AID 2283635)
Method in brief: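 Chorion is removed with pronase at 4 hpf, then single 6 hpf embryos are dosed (final DMSO 0.64%) and held statically at 28C in sealed, foil-covered plates. At 120 hpf body axis malformation is recorded as present or absent.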

| SMILES | outcome |
| --- | --- |
| COc1ccc(C(=O)Nc2nc3ccccc3c(NCc3ccccc3)c2C#N)cc1 | inactive |
| CC1=C(C)S(=O)(=O)CCS1(=O)=O | inactive |
| Cc1cn([C@H]2C=C[C@@H](CO)O2)c(=O)[nH]c1=O | inactive |
| O=C(N[C@@H](c1ccccc1)[C@@H]1CCCCN1)c1cccc(C(F)(F)F)c1Cl | inactive |
| CCCCC(CC)COP(=O)(OCC(CC)CCCC)OCC(CC)CCCC (centres undefined) | inactive |
| COC(=O)CCCC(=O)OC | inactive |
| CCCCCCCCCCCCCCCCO | inactive |
| CC(N)=O | inactive |
| CCCCCCC(CCCCCCCCCCC(=O)OCC(COC(C)=O)OC(C)=O)OC(C)=O (centres undefined) | inactive |
| C=CCCCCCCCCCCCC | inactive |
| CC(=O)S[C@H](C(=O)N[C@H]1Cc2ccccc2[C@H]2CCC[C@@H](C(=O)O)N2C1=O)C(C)C | inactive |
| CCCCCCC(C=O)=Cc1ccccc1 | inactive |
| CCCCc1nc2cccnc2n1Cc1ccc(-c2ccccc2-c2nnn[nH]2)cc1 | inactive |
| CC(C)(C)c1ccccc1 | inactive |
| O=C(NS(=O)(=O)/C=C/c1cccs1)c1ccc(F)cc1Br | inactive |
| CC1(C)C(=O)NC(=O)N1CO | inactive |
| CC(=O)O[C@]1(C(C)=O)CC[C@H]2[C@@H]3C=C(Cl)C4=CC(=O)[C@@H]5C[C@@H]5[C@]4(C)[C@H]3CC[C@@]21C | inactive |
| CC(=O)[C@@]1(O)CC[C@H]2[C@@H]3CCC4=CC(=O)CC[C@]4(C)[C@H]3CC[C@@]21C | inactive |
| CS(=O)(=O)c1ccc([C@@H](C[C@H]2CCC(=O)C2)C(=O)Nc2cnccn2)cc1Cl | inactive |
